Abs 340nm: compound light absorbance at 340 nm, profiling panel, artefact control, biochemical, MLSMR library, data from PS, PMK, MK assays | compound absorbance at 340 nm, fold over control | fold change at 10 µM | 65,000 tested, under 10 active | AID 708, 2007;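 active = at 10 µM dose, initial 340 nm absorbance at least 2 fold that of control wells; inactive = change under 2 fold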;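 note: initial absorbance extrapolated from kinetic A340 decline of NADH oxidation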
Autofluor 339: intrinsic fluorescence of library compounds, ex339/em460 – biochemical, MLSMR library, data from DPM-DC assay, artefact control, profiling panel. compound autofluorescence, ex339/em460 nm, NADH buffer; active compounds read high; 1 = no-compound wells, NADH background. fluorescence fold increase at 10 µM. 5.5% of 65,000 active. AID 709, 2007;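 active = at 10 µM, mean starting fluorescence two-fold or more over control wells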;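 note: signal is the first read of a kinetic run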
mHtt clearance: clearance of mutant huntingtin inclusions, primary screen, imaging, HeLa Exon1htt(103Q)mCFP, confocal imaging; inhibition, % at 1.5 µM; aggregate imaging; zero = plate's median compound well; 0.42% of 47,000 active; AID 853, 2007;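 active = inhibition of aggregate fluorescence above about 70%, also judged a hit by eye on the cell image, limit read from the data, passing the limit was not always enough; inconclusive = no rule stated for this call; inactive = not judged a hit on image review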;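 note: cells exposed to compound for three days before fixation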
NADH coupling: inhibitors of PK/LDH coupling enzymes, profiling panel, artefact control, biochemical, MLSMR library; coupled PK/LDH NADH assays, four targets; IC50, µM (top dose mostly 10 µM), for inactives: at the top dose inhibition; 0.02% of 65,000 active; AID 774, 2007;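 active = single-dose screening hits from any of four coupled enzyme assays that gave an IC50 when retested across doses; inconclusive = no clear call, values can overlap the other calls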;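 note: the DPM-DC format reads NADH fluorescence rather than 340 nm absorbance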
M1 agonist: M1 muscarinic receptor agonists, primary screen, CHO-M1 cells, Fluo-4 calcium, agonist mode; Fluo-4 calcium fluorescence; active compounds read high; B-score at 10 µM; AID 626, 2007; 3% of 64,000 active;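 active = fluorescence rise, raw or as B-score row- and column-corrected plate score, outside the 99.7% band of its plate's samples, either direction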
M1 antag: antagonists of rat M1 muscarinic receptor. Muscarinic acetylcholine receptor M1 (Rattus norvegicus), P08482. CHO-M1 cells, Fluo-4 calcium, ACh EC80 antagonist mode; active compounds read low. B-score at 10 µM. 3.4% of 64,000 active;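 active = calcium fluorescence response, raw or row-and-column corrected B-score, differing from the plate sample mean either way at a set confidence level, mostly lower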
Target sequence (P08482 whole entry, looked up): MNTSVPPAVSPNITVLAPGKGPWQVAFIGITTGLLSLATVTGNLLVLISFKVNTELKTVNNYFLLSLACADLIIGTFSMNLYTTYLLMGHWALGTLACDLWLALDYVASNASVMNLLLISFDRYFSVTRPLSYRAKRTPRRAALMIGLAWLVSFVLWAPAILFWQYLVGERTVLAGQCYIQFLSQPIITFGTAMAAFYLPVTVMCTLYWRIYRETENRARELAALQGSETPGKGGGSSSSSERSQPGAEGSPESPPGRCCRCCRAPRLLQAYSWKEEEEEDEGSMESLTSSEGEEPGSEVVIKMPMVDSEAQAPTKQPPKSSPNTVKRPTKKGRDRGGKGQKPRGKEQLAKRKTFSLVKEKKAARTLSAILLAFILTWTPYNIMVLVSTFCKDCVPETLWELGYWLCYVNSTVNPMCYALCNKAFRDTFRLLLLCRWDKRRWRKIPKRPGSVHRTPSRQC
Starred values were filed as active, the others as inactive; u = inconclusive; x = not tested or not shown. Only some compounds are listed: those with a hit (about 9.3% of all), similar ones and a draw of the others.

SMILES	Abs 340nm	Autofluor 339	mHtt clearance	NADH coupling	M1 agonist	M1 antag
COc1cccc(CNC(=O)C2CCCN(S(=O)(=O)c3c(C)n[nH]c3C)C2)c1 (configuration not stated)	1	1.1	-16.1	7.0%	-0.104	-0.403
COC(=O)c1c(C#N)c(N)nc2c1CCCC2	1.06	3.79*	x	6.0%	-0.259	0.368
Cc1cccn2c(=O)c3cc(C(=O)Nc4ccc(N(C)C)cc4)n(C)c3nc12	1.11	1.27	x	4.0%	0.262	0.462
CC(=O)c1cccc(-n2nnnc2SCC(=O)N2CCCC2)c1	0.99	1.01	x	11.0%	-0.0355	-1.6
COc1ccc2[nH]c(=O)c(CN(Cc3ccccc3OC)Cc3nnnn3CC3CCCO3)cc2c1 (configuration not stated)	1.09	2.26*	x	11.0%	-0.479	0.674
O=S(=O)(NCCc1ccccc1F)c1cccc(S(=O)(=O)N2CCOCC2)c1	0.99	1.08	1.2	1.0%	-1.17	-0.322
C#CCOc1ccc(Br)cc1/C=N/O	x	x	-17.5	x	x	x
Cc1cc(C)n(S(=O)(=O)c2cc(C(=O)O)c(Cl)cc2Cl)n1	0.99	1.01	59.6	3.0%	-1.33	2.27*
CN(C)CCNc1nc(-c2ccco2)c2c(c1C#N)CC(C)(C)OC2	1.1	2.2*	19.2	5.0%	-0.0772	-0.366
Cn1c(=O)c2cc(S(=O)(=O)NCCC(=O)NCCC3=CCCCC3)ccc2n(C)c1=O	1.01	1.12	x	5.0%	1.3	0.604
COCCNc1oc(-c2ccc(Cl)cc2)nc1C#N	1.08	2.38*	-33.3	5.0%	-0.198	-0.343
CC1=C(C#N)C(=O)NC(C)(C)C1	0.99	1.03	64.5	2.0%	-0.533	0.63
O=c1oc2cc(O)ccc2c2c1CCCC2	1.11	2.12*	x	7.0%	-0.368	-0.264
CCOC(=O)C1=C(C)NC2=C(C(=O)C(C(=O)OCC)C(c3ccco3)C2)C1c1ccccn1 (configuration not stated)	1.07	3.58*	47.0	7.0%	1.12	-0.181
CC1(C)Cc2c(C#N)c(NCc3ccco3)nc(-c3ccco3)c2CO1	1	2.25*	x	2.0%	-0.11	0.263
O=C(c1cccs1)N1CCC(c2ccccc2)C1 (configuration not stated)	1.02	1.06	-82.5	6.0%	-0.519	0.294
Cc1cccc(N2CCN(C(=O)Cn3nc(Cc4ccncc4)c4ccccc4c3=O)CC2)c1C	0.97	1.01	18.3	3.0%	-0.264	-0.541
CC(=O)c1cc(-c2nc3ccccc3n2C)n(C)c1	1.03	1.1	71.3*	1.0%	-0.373	0.324
CCOC(=O)N1CCN(c2cc(C)nc3nc(C)nn23)CC1	1.02	2.1*	x	5.0%	0.264	0.298
C=C(C)COc1ccc2c(C)c(C)c(=O)oc2c1OCC(=C)C	1.05	2.13*	-55.7	5.0%	0.109	-0.247
CCN(CC)S(=O)(=O)c1ccc(NC2CCCc3ccccc32)nc1 (configuration not stated)	1.01	1.04	6.0	2.0%	-0.376	0.0036
O=C(c1cc(C2CC2)nc2ccc(Br)cc12)N1N=C(C(F)F)CC1(O)C(F)F (configuration not stated)	x	x	22.7	x	x	x
CC1(C)Cc2c(C#N)c(OCC(=O)c3ccc(Cl)cc3)nc(-c3ccco3)c2CO1	1.14	2.12*	-2.1	1.0%	-0.16	0.0592
CCOC(=O)Cc1c(C)nc2c(-c3ccc(Cl)cc3)c[nH]n2c1=O	1.12	2.12*	x	7.0%	-1.06	0.578
CCOC(=O)N1CCN(C(=O)Cn2ncn3nc(-c4cccs4)cc3c2=O)CC1	1.01	1.24	31.9	9.0%	0.591	0.00126
SMILES	Abs 340nm	Autofluor 339	mHtt clearance	NADH coupling	M1 agonist	M1 antag
CN(C)CCNc1oc(COc2ccc(-c3ccccc3)cc2)nc1C#N	1.04	1.07	x	6.0%	-1.57	-0.466
COC1=CC(=O)OC12CCCCC2	1.02	1.04	70.3*	6.0%	-0.335	-1.22
CC(C)OC(=O)CCc1nc2ccccc2[nH]c1=O	1.06	2.04*	-25.3	3.0%	-0.852	0.629
CCc1cc(=O)oc2cc(OCC(=O)N(CC)CC)c(Cl)cc12	1.1	1.54	x	10.0%	-0.148	1.28
O=C(CN1C(=O)COc2ccc(Cl)cc21)N1CCc2ccccc21	1.01	1.13	-5.9	11.0%	-0.196	-0.412
CCOC(=O)c1cc(-c2ccccc2)sc1NC(=O)c1ccc(OC)cc1	x	x	25.9	x	x	x
Cc1c(C(=O)Nc2ccc(-n3cnnn3)cc2)oc2ccccc12	1.06	3.77*	x	12.0%	1.95	-0.313
O=C(CCn1cccc1)NCc1ccc(Cl)cc1	0.99	1.15	x	3.0%	0.64	0.0734
O=c1oc2ccccc2cc1-c1nc2ccccc2o1	1.17	2.11*	51.8	14.0%	x	x
Cc1nnc(SCCn2c(N3CCC(Cc4ccccc4)CC3)nc3c2c(=O)[nH]c(=O)n3C)s1	1	1.03	x	2.0%	-0.619	-0.763
Cc1cc(C)c2c(N)c(C(=O)N3CCCCCC3)sc2n1	1.05	2.16*	-4.4	7.0%	0.55	0.357
CCCOC(=O)c1cc(=O)[nH]c2ccccc12	1.03	2.3*	x	6.0%	0.874	0.958
CC1(C)CC(=O)C(C=NCC2CCN(C(=O)Nc3ccccc3)CC2)=C(O)C1	1.05	1.11	x	1.0%	0.161	0.145
Cc1cc2oc(=O)cc(CN3CCC(C)CC3)c2cc1Cl	1.03	1.13	23.6	7.0%	0.921	-0.403
CNS(=O)(=O)c1cccc(C(=O)NCC(c2cccs2)N(C)C)c1 (configuration not stated)	1.04	1.11	x	8.0%	0.689	-0.766
CCCCn1c(=O)c2c(O)cc(=O)oc2c2ccccc21	x	x	20.1	x	x	x
O=C1CCCC2=C1C1(CCCC1)N=C(Nc1nc3ccccc3s1)N2	1.04	2.01*	x	6.0%	-0.0415	-1.19
Cn1cnnc1SCC(=O)c1cc2ccccc2oc1=O	1.01	1.02	0.7	8.0%	-0.694	-0.267
CC1CCN(CC(=O)N2c3ccccc3CCc3ccccc32)CC1	1.02	1.09	30.7	0.0%	x	x
Cc1ccc(S(=O)(=O)N(Cc2cc3cc4c(cc3[nH]c2=O)OCCO4)CC2CCCO2)cc1 (configuration not stated)	1.1	3.46*	x	4.0%	-0.513	0.201
O=C(NC1CCCCC1)N(Cc1cc2cc3c(cc2[nH]c1=O)OCCO3)CC1CCCO1 (configuration not stated)	1.08	4.47*	x	10.0%	0.207	0.494
CCOC(=O)c1[nH]c2ccc(F)cc2c1NC(=O)CN1CCc2cc(OC)c(OC)cc2C1	1.02	1.95	-59.2	11.0%	0.915	0.0709
CC1CCN(c2nc3ccccc3nc2C(C#N)S(=O)(=O)c2ccccc2)CC1 (configuration not stated)	1.05	1.34	x	17.0%	3.8*	0.516
CCOc1ccc2cc(C#N)c(SCC(=O)N3CCC(C)CC3)nc2c1	1	2.47*	-1.1	6.0%	0.42	0.000838
CCCCOc1ccc(-c2nnn(CC(=O)Nc3ncc(CC(=O)OCC)s3)n2)cc1	0.98	0.99	x	3.0%	-1.03	2.54*
